The whole screen tested about 360,000 compounds, of which about 17,000 (4.7%) were called active. Another 5% or so got no clear call; they are omitted. Cut-off read from the data, not from the text of the source: active = activity change below about -50%; inconclusive = mostly about -30% to -49%; inactive = weaker than that. The list comes from a sample in which actives are over-represented; it also holds similar structures and randomly drawn compounds.
assay: qHTS for Inhibitors of Inflammasome Signaling: IL-1-beta AlphaLISA Primary Screen; conditions: THP-1 LPS/ATP IL-1B secretion, 16 h; at 57.5 µM, active compounds read low
Method in brief: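 Secreted IL-1B measured by AlphaLISA bead assay after 16 h compound exposure of THP-1 cells; compounds (final up to 57.5 uM) added 1 h before LPS (250 ng/mL) and ATP (1.25 mM) stimulation; lower signal means less secretion.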
% is set by controls: 0 for no effect and ±100 for the full control effect.

Activity change, inactive:
Cc1ccc2oc(=O)ccc2c1 12.6%
COc1ccc(S(=O)(=O)N(C)C[C@@H]2Oc3ccc(NS(=O)(=O)c4cn(C)cn4)cc3C(=O)N([C@@H](C)CO)C[C@@H]2C)cc1 -3.54%
CCCCN(C(C)=O)c1ccc2c(c1)C1CC2CCN1Cc1ccccc1 (centres undefined) -22.2%
COc1ccc(NC(=O)N(C)C[C@H]2Oc3ncc(C#C[C@@H](C)O)cc3C(=O)N([C@H](C)CO)C[C@H]2C)cc1 -13.1%
CCOc1ccc(CCNC(=O)Nc2ccccc2)cc1OCC 30.9%
CCOC(=O)c1ccccc1OC(=O)Oc1ccccc1C(=O)OCC -16.9%
CC1Cc2[nH][nH]c(=O)c2C(C2CC2)O1 (centres undefined) -5%
CC(=O)N(O)CCCCCNC(=O)CCC(=O)N(O)CCCCCNC(=O)CCC(=O)N(O)CCCCCNC(=O)CCC(=O)O 21.7%
Cc1cc(C)n2c(Nc3c(C)cccc3C)c(CCc3ccccc3)nc2n1 0%
CC(=O)Nc1ccccc1OC(C)C(=O)N1CCC(C)CC1 (centres undefined) 26.5%
CCNC(=S)Nc1ccc2c(c1)c(=O)n(C)n2Cc1ccc(Cl)cc1 -17.7%
CCOC(=O)Nc1ccc(NC(=O)OCC)cc1 0.929%
CCOC(=O)N1CCN(C(=O)C2CC(c3ccc(F)cc3)=NO2)CC1 (centres undefined) -3.7%
Nn1c(SCC(=O)Nc2nccs2)nncc1=O 9.24%
Cc1ccc2cccc([N+](=O)[O-])c2n1 15%
C=CCNC(=O)CCCC(=O)NCC=C 0%
COc1cc(NC(=O)C2=C(C)OCCS2)c(Cl)cc1C(=O)NCCCN1CCCC(C)C1 (centres undefined) -28.6%
CCN(CC)CCN(C(=O)c1cc(Cl)sc1Cl)c1nc2cc3c(cc2s1)OCO3 0%
Cn1nc(C(=O)OCC(=O)N(Cc2ccccc2)C(C)(C)C)c2ccccc2c1=O 10.9%
CC(=O)Oc1ccc(Cn2c(C)c(C(=O)NCc3ccc(C#N)cc3)sc2=O)cc1 8.83%
CCn1ccnc1CN(C)C(=O)c1cc(COc2ccc(-n3cncn3)cc2)on1 21.7%
COc1ccc(C2Nc3ccccc3C(=O)N2c2ccc(F)cc2)cc1Cn1nnc2ccccc21 (centres undefined) -12.7%
O=C(NC(=S)Nc1ccc(Cl)cc1Cl)C1CC1 19.2%
COc1ccc(CCNC(=O)COC(=O)c2cnc(Cl)c(Cl)c2)cc1 -11.2%
CC1(C(=O)NS(=O)(=O)c2ccc3ccccc3c2)CCN1C(=O)C1(c2ccc(Cl)cc2)CCC1 (centres undefined) 53.2%
O=C(C1CCN(CC2CCCCC2)CC1)N1CCCC1 -2.85%
CC(C)(C)C1CCC(=O)N2CCC[C@]2(c2ccccc2)C1 (some centres undefined) 0.891%
COc1cccc(NC(=O)CN(C)C(=O)/C=C/c2cn(-c3ccccc3)nc2-c2cccs2)c1 -24.8%
Cc1ccc(O)c(-c2cc(C(=O)Nc3c(C)n(C)n(-c4ccccc4)c3=O)[nH]n2)c1 0%
COc1cccc(CNc2nc3cc(-c4csc5ccccc45)sc3c(=O)n2C)c1 -22.5%
COc1cc(OC)cc(C(=O)N[C@H](C(=O)OCC(=O)NC(C)c2ccccc2)C(C)C)c1 (some centres undefined) 0%
O=S(=O)(c1ccc(F)cc1)N1CCN=C1SCc1cccc(F)c1 12.9%
CCc1nc(SCC(=O)NNC(=O)c2ccc(C)cc2)c2ccccc2n1 -0.629%
C[C@H]1CN([C@@H](C)CO)C(=O)CCCn2cc(nn2)CO[C@@H]1CN(C)S(=O)(=O)c1ccccc1C#N 4.98%
Cc1cccc2[nH]c(CN(C)C(=O)C3CCC(=O)N(CCc4ccccc4)C3)nc12 (centres undefined) 0%
Cc1ccc(Nc2nc(C)cc(C)c2C(N)=O)cc1 19.4%
CC(C)c1cc(C(=O)NC2CCCCCC2)c2ccccc2n1 0.331%
COc1ccc(/C=C2\SC(=S)N(CCCC(=O)NC3CCCC3)C2=O)cc1OC 7.66%
CC(Cc1cccs1)N(Cc1ccc(Cl)cc1)C(=O)c1ccncc1 (centres undefined) 20.4%
CSCCC(NC(=O)COc1ccccc1)C(=O)OCc1ccc(Cl)cc1 (centres undefined) 6.8%
COC(=O)[C@@]1(Cc2ccc(OC)cc2)[C@H]2c3cc(C(=O)N4CCCC4)n(Cc4ccc(OC(F)(F)F)cc4)c3C[C@H]2CN1C(=O)c1ccccc1 0%
COCCn1cnnc1SCC(=O)Nc1cccc(S(=O)(=O)N2CCCCC2)c1 5.3%
Fc1cnc(N2CCOCC2)nc1NCc1ccccc1 38.4%
COc1ccc(N/C=C(\C2OC(=O)c3ccccc32)[N+](=O)[O-])cc1 (centres undefined) -0.0924%
O=C(Nc1nnc(CCOCCOCCc2nnc(NC(=O)c3ccco3)s2)s1)c1ccco1 -5.99%
O=C(c1cccs1)N1C[C@H](n2cc(C3CC3)nn2)[C@@H](O)C[C@@H]1c1ccccc1 0.261%
CCCCn1c(N)c(N(CCOC)C(=O)CSCC(=O)Nc2cccc(C)c2)c(=O)[nH]c1=O 9.86%

Activity change, active:
COc1ccc(CN(C)C(=O)c2cc(-c3ccc(C)cc3C)nc3ccccc23)c(OC)c1OC -84.9%
CNC(=O)c1cccc2nc3ccccc3nc12 -78.6%
CC(=O)Nc1ccc(S(=O)(=O)NCC(=O)OCc2cc(=O)oc3ccc4ccccc4c23)cc1 -58.2%
Cc1cccc(NC(=O)c2nc(S(=O)(=O)Cc3ccccc3)ncc2Cl)c1 -103%
Cc1cc2c(C)nc(N/N=C/c3ccccc3)nc2o1 -78.8%
CN(Cc1ccccc1)CC(O)COc1ccc(CNCc2cc3ccccc3s2)cc1 (centres undefined) -52.3%
CC(C)C[C@@H](COCc1ccc(Cl)cc1)N1CCN(C(=O)c2ccc(Cl)cc2Cl)CCC1=O -52.8%
CN(C)CCNC(=O)c1ccc(-c2cn3c(-c4ccc(Oc5ccccc5)cc4)cnc3cn2)cc1 -66.3%
COc1ccc(/C=C/C(=O)c2ccc(NS(=O)(=O)c3ccc(C)cc3)cc2)cc1O -103%
Cc1ccccc1C#CC1=CC(=O)CC(C)(C)C1 -52.1%
COc1cc(/C=C2/C(=O)ON=C2C)ccc1OCc1ccccc1F -99.7%
COc1ccc2occ(C(=O)c3ccc(N=C(C)N(C)C)cc3)c2c1 -57%
